ChEMBL document CHEMBL3988442, “University of Dundee, Small-Polar-MMV Screening Library” (2021)
About 13,000 (27%) of roughly 48,000 compounds showed an effect of 50% or more. The list shows a part of the results.

Each compound was assayed on Wolbachia pipientis (assay: Anti-Wolbachia Cell-Based Screen). Conditions: 5 µM.
Type: functional
Set-up: scale not given: in the data most compounds retested in dose-response had high values
`O=C(c1cccnc1)N1C[C@@H]2CC[C@H](C1)N(Cc1ccc(F)cc1Cl)C2` was tested, and the “Percent Effect” value was -16.95%. `Cn1cc(C2CCCN2C(=O)Cn2ccc3ccccc32)cn1` (stereo not drawn) was tested, and the “Percent Effect” value was 10.33%. In the case of `CC(Cn1ccnc1)NC(=O)N1CCN(Cc2cccnc2)CC1` (stereo not drawn), the “Percent Effect” value is reported as -2.682%. For `Cc1nn(C)c(C)c1OCC(=O)N1CCCc2c(F)ccc(F)c21`, the “Percent Effect” value was -4.523%. For `O=C(NCCSC1CCCC1)c1cc(C2CC2)on1`, the “Percent Effect” value was 6.284%. With `Fc1cccc(-c2n[nH]cc2-c2nc(CN3CCOCC3)no2)c1` the “Percent Effect” value was 25.75%. In the case of `Cn1cc(S(=O)(=O)Nc2c(F)cccc2N2CCCC2)cn1`, the “Percent Effect” value is reported as -10.22%. In the case of `CCOCCN1CCN(CC2(O)CCCCC2)CC1`, the “Percent Effect” value is reported as -2.649%. With `O=S(=O)(Nc1cnc(N2CCCC2)nc1)c1ccc(C(F)(F)F)cc1` the “Percent Effect” value was 2.34%. In the case of `CC(Cn1cccn1)NC(=O)N(C)Cc1ccc(Cl)s1` (stereo not drawn), the “Percent Effect” value is reported as -9.644%. For `Cc1cc(C)n(CC(C)NC(=O)c2cc(C(C)C)on2)n1` (stereo not drawn), the “Percent Effect” value was -21.21%. `O=C(NC[C@H]1OC[C@@H](NCc2ccccn2)[C@@H]1O)c1ccc(F)cc1` was tested, and the “Percent Effect” value was 4.298%. `O=C(c1ccnn1-c1ccc2ccccn12)N1CCCC1` was tested, and the “Percent Effect” value was 84.68%. For `Cc1ccccc1-c1noc(CN2CCn3c(nnc3C3CC3)C2)n1`, the “Percent Effect” value was 9.498%. With `Cc1occc1C(=O)N1CCn2cnc(COCC3CC3)c2C1` the “Percent Effect” value was -3.111%. With `CN(C)CC1(O)CCCN(Cc2cnc(-c3ccco3)nc2)CC1` (stereo not drawn) the “Percent Effect” value was 2.959%. For `Cn1cnc2c1CCN(CC(=O)N(Cc1ccsc1)C1CC1)C2`, the “Percent Effect” value was -10.64%. For `CC(c1ccc(C(=O)NCCc2nc(N)cc(O)n2)o1)N1CCCCC1` (stereo not drawn), the “Percent Effect” value was 6.141%. With `CSCCCN1CCc2nc(N(C)C)nc(N3CCC(O)CC3)c2C1` the “Percent Effect” value was 3.21%. With `COCCn1c2c(ccc1=O)CCN(C(=O)C1CC=CC1)CC2` the “Percent Effect” value was 102.1%. For `CN1C(Cn2cccn2)C[C@@H]2CN(Cc3nccs3)CC[C@@H]21` (stereo partly drawn), the “Percent Effect” value was 108%. With `O=C(NCCc1ccncc1)[C@H]1C[C@@H]2CCN(c3nncs3)C[C@H]2O1` the “Percent Effect” value was 96.02%. In the case of `CC1N(C)C(=O)COC12CCN(C(=O)CCc1ccccc1)CC2` (stereo not drawn), the “Percent Effect” value is reported as 0.4061%. `O=c1oc(-c2ccc(F)cc2)nn1CC1CCCCO1` (stereo not drawn) was tested, and the “Percent Effect” value was -16.49%. `Cc1[nH]c2ccccc2c1-c1ccnc(N[C@H](CO)CC(C)C)n1` was tested, and the “Percent Effect” value was 64.61%. With `O=C(CCc1nc(Cl)n[nH]1)N1C[C@H](CO)C[C@H](CN2CCCC2)C1` the “Percent Effect” value was -2.773%. With `Cc1cc(C(=O)N2CCN(CC(O)Cn3cccn3)CC2)c(C)o1` (stereo not drawn) the “Percent Effect” value was 3.42%. For `NC(=O)CC1CCCCN1C(=O)c1ccc2cc[nH]c2c1` (stereo not drawn), the “Percent Effect” value was -8.838%. For `CCN1CCC(CC(=O)N2CCc3sc(C(=O)N(C)C)cc3C2)CC1`, the “Percent Effect” value was -40.78%. For `CC(C)[C@]1(O)CN(C(=O)COCC(N)=O)C[C@H]1C`, the “Percent Effect” value was 89.06%. In the case of `c1csc(N2CCN(Cc3cc4n(n3)CCNC4)CC2)n1`, the “Percent Effect” value is reported as -2.451%. For `CC1CN(c2ccc(C#N)cn2)CCN1c1ccc2nncn2n1` (stereo not drawn), the “Percent Effect” value was -4.12%. `Cc1cnn(C2CN(c3nc(-c4ccncc4)nc4c3CCC4)C2)c1` was tested, and the “Percent Effect” value was -2.167%. In the case of `c1cnnc(N2CCCC2CNCc2cnc(N3CCCC3)nc2)c1` (stereo not drawn), the “Percent Effect” value is reported as -1.846%. With `CN1CC(C(=O)NCc2cccnc2OCc2ccccc2)CC1=O` (stereo not drawn) the “Percent Effect” value was 10.22%. `Cn1ccc2c(ccn2CC(=O)Nc2ccc(Br)cc2)c1=O` was tested, and the “Percent Effect” value was 150.6%. For `CCS(=O)(=O)c1ccc(N2CCC(NC(C)=O)CC2)cc1`, the “Percent Effect” value was -5.151%. In the case of `Cc1cc(Cl)c(C)c(S(=O)(=O)N2CCN(Cc3ccccn3)CC2)c1Cl`, the “Percent Effect” value is reported as 101.6%. For `CCN(c1ccc(C(=O)N2CCCC(C)C2)cc1)S(=O)(=O)CC` (stereo not drawn), the “Percent Effect” value was -3.775%. In the case of `Cl.NC(C(=O)N1CCSc2ccccc2C1)c1ccccc1` (stereo not drawn), the “Percent Effect” value is reported as 93.09%. In the case of `CC(C)NC(=O)[C@@H]1C[C@@H](N)CN1C(=O)c1cc2c([nH]c1=O)CCCC2`, the “Percent Effect” value is reported as 7.662%. For `CCOCCCNc1nc(CS(=O)(=O)c2ccccc2)cs1`, the “Percent Effect” value was -0.3734%. `O=C(Nc1cccc(CN2CCC(CO)CC2)c1)c1cc(Cl)c[nH]1` was tested, and the “Percent Effect” value was 101.9%. For `Cn1ncc2c1C(COCC1CC1)N(C(=O)c1ccncn1)CC2.O=C(O)C(F)(F)F` (stereo not drawn), the “Percent Effect” value was 6.391%. For `C[C@H](NC(=O)C1(N(C)Cc2ccccc2)Cc2ccccc2C1)C(N)=O`, the “Percent Effect” value was -2.365%. `CCCC(Nc1c(C#N)c(=O)n(C)c(=O)n1C)c1ccc(F)cc1F` (stereo not drawn) was tested, and the “Percent Effect” value was -0.1424%. In the case of `Cn1nnc2c1CCN(Cc1ccco1)C2COCc1ccccc1.O=C(O)C(F)(F)F` (stereo not drawn), the “Percent Effect” value is reported as 30.71%. `CSc1cccc(CN2CCC(CCC(=O)NC3CC3)CC2)c1` was tested, and the “Percent Effect” value was 0.2093%. With `O=C(c1[nH]nc2c1CCCC2)N1CCC(OCCN2CCCCC2)C1` (stereo not drawn) the “Percent Effect” value was 5.05%. For `CCN1CCCC(NC(=O)c2ccc(C)[nH]c2=O)C1` (stereo not drawn), the “Percent Effect” value was 104.5%. In the case of `O=C(Cn1ccc(=O)c2ccccc21)Nc1cnccc1O`, the “Percent Effect” value is reported as 11.9%. For `Cc1cnn(CC2CCCCN2C(=O)c2ccc3[nH]cnc3c2)c1` (stereo not drawn), the “Percent Effect” value was 112.2%. In the case of `CC(=O)N[C@H]1CCN(c2nc(C)nc3c2c(C)nn3C)C1`, the “Percent Effect” value is reported as -0.02014%. For `CCc1cc(N(C)Cc2nonc2C)nc(N2CCOCC2)n1`, the “Percent Effect” value was -1.429%. In the case of `CC(=O)c1cc2ncc(C(=O)NC3CCCC3)cc2[nH]1`, the “Percent Effect” value is reported as 115.8%. In the case of `Cc1ccc(CN2CCc3c(CN(C)C)n[nH]c3C2)s1.O=C(O)C(F)(F)F.O=C(O)C(F)(F)F`, the “Percent Effect” value is reported as -7.014%. With `O=C(COC1CCCC1)N1CCCC1c1noc(C2CC2)n1` (stereo not drawn) the “Percent Effect” value was -26.64%. With `CC/C=C(/C)C(=O)NCc1ccnc(OC2CCOCC2)c1` the “Percent Effect” value was -6.645%. With `Cn1nc(C#N)c2c1CN(C(=O)c1cccnc1)CCC2.O=C(O)C(F)(F)F` the “Percent Effect” value was 29.43%. `O=C(NC1CCCN(c2ccc(OC(F)F)cc2)C1)c1cnccn1` (stereo not drawn) was tested, and the “Percent Effect” value was -2.478%. In the case of `CS(=O)(=O)CCN(CC1CCCO1)C1CCCC1` (stereo not drawn), the “Percent Effect” value is reported as -6.798%. With `COCCCC1CCCCN1Cc1cc(F)ccc1-n1cccn1` (stereo not drawn) the “Percent Effect” value was -9.489%. For `Cc1nn(-c2ccccc2)nc1C(=O)N1CCCC1c1cnn(C)c1` (stereo not drawn), the “Percent Effect” value was 5.794%. `CC(=O)c1cc2ncc(C(=O)NC3CC3)cc2[nH]1` was tested, and the “Percent Effect” value was 127.3%. With `COc1ccc(-c2cccc3c2OC(CN)C3)cc1F` (stereo not drawn) the “Percent Effect” value was -8.297%. In the case of `Cc1cc(C(=O)N2C[C@@H]3CCCO[C@@H]3[C@H](N(C)C(C)C)C2)c(C)[nH]1`, the “Percent Effect” value is reported as -3.882%. With `CCc1noc(CNc2ccc(C(=O)N3CCCC(C)C3)cc2C)n1` (stereo not drawn) the “Percent Effect” value was -0.296%. For `Cc1c[nH]c(C(=O)N2CCn3nc(C(=O)NC4CC4)cc3C2)n1`, the “Percent Effect” value was -2.025%. For `Cc1cc(C(=O)NCCC(C)C)ccc1NS(C)(=O)=O`, the “Percent Effect” value was 2.329%. For `CCC(CO)N(Cc1ccco1)C(=O)c1cccc(C)c1O` (stereo not drawn), the “Percent Effect” value was -5.185%. `CC(CNC(=O)c1c[nH]nn1)Oc1cccc(Br)c1` (stereo not drawn) was tested, and the “Percent Effect” value was -32.96%. With `COCC(=O)N1CCC2(CC1)CC(CC(=O)NC1CC1)c1ccccc12` (stereo not drawn) the “Percent Effect” value was -16.01%. For `CC(=O)N1CCCc2cc(Nc3nccn(C)c3=O)ccc21`, the “Percent Effect” value was 8.205%. With `O=C(NCC1CCCO1)c1cc(-c2cccnc2)c2cnccc2n1` (stereo not drawn) the “Percent Effect” value was 70.74%. In the case of `CN(C)C(C(=O)N1CCC(CCO)CC1)c1ccccc1F` (stereo not drawn), the “Percent Effect” value is reported as -9.373%. In the case of `CN(Cc1ccco1)C(=O)CN1CCCC1Cn1cncn1` (stereo not drawn), the “Percent Effect” value is reported as 107%. In the case of `Cc1cnn(CC2CCCCN2C(=O)c2ccc3[nH]nnc3c2)c1` (stereo not drawn), the “Percent Effect” value is reported as -1.412%. In the case of `CCOC(=O)N1CCN(c2nc(NC3CC3)c3ccccc3n2)CC1.Cl`, the “Percent Effect” value is reported as 12.46%. For `N#CC1(C(=O)NCCCNc2ccc(C(F)(F)F)cn2)CCCC1`, the “Percent Effect” value was -0.7429%. In the case of `Cc1cc(NCc2cc3n(n2)CCCN(C(=O)C2CCC2)C3)ncn1`, the “Percent Effect” value is reported as 87.84%. For `CNC(=O)c1cnc(/C=C/c2ccc(OC)c(O)c2)s1`, the “Percent Effect” value was -1.59%. In the case of `CN(CC(=O)NC(C)(C)C)Cc1cccc2c1OCCO2`, the “Percent Effect” value is reported as -43.12%. `CCO[C@H]1CC[C@H]2[C@H]1OCCN2C(=O)c1nn(C)c2ccccc12` was tested, and the “Percent Effect” value was 108.7%. `Cc1csc(CN2CCC3(CC2)COC(COCC2CC2)C3)n1.O=C(O)C(F)(F)F` (stereo not drawn) was tested, and the “Percent Effect” value was 87.23%. `CCN1CCc2[nH]cnc2C12CCN(C(=O)CCCn1cncn1)CC2` was tested, and the “Percent Effect” value was 0.07379%. With `CC(C)c1nnc(CNCC2CCCN2c2cccnn2)o1` (stereo not drawn) the “Percent Effect” value was -19.57%. For `Cc1noc(C)c1CS(=O)(=O)CC(=O)N(C)Cc1cccc(F)c1`, the “Percent Effect” value was -54.06%. `CC(=O)NCc1nccnc1C1CCN(C(=O)c2cc[nH]n2)CC1` was tested, and the “Percent Effect” value was 109%. `Cc1c(C(=O)O)nnn1-c1cccc2cccnc12` was tested, and the “Percent Effect” value was -7.776%. With `CC(C)c1nc(Cn2cncn2)n(-c2ccccn2)n1` the “Percent Effect” value was -15.87%. For `Cc1noc([C@H]2C[C@@H]3CCN(C(=O)c4cccn4C)C[C@H]3O2)n1`, the “Percent Effect” value was 59.05%. `COc1cccc(CN(Cc2ccco2)Cc2[nH]cnc2C)c1.O=C(O)CC(O)(CC(=O)O)C(=O)O` was tested, and the “Percent Effect” value was 156.3%. `Cn1cnnc1C1CCN(c2nc3ccccc3o2)CC1` was tested, and the “Percent Effect” value was -4.492%. In the case of `CCOCC1CCCN(C(=O)NCc2ccc(-c3ccn[nH]3)cc2)C1` (stereo not drawn), the “Percent Effect” value is reported as 107.6%. For `COC(=O)CNC(=O)c1sccc1N(C)S(=O)(=O)c1ccc(Cl)cc1`, the “Percent Effect” value was 108.4%. `O=C(O)C(F)(F)F.O=C([C@H]1CN(Cc2ccccc2F)C[C@H]2OCC[C@@H]12)N1CCCO1` was tested, and the “Percent Effect” value was 3.627%. `CCc1nc(CN2CCN(C(=O)CCc3ccccc3)CC2)cs1` was tested, and the “Percent Effect” value was 19.11%. For `CC(C)N(Cc1ccc(C#N)cc1)C(=O)NCCNc1ncccn1`, the “Percent Effect” value was -6.799%. For `CC(C)NC(=O)N1CCc2onc(C(=O)NCCN(C)C)c2C1.O=C(O)C(F)(F)F`, the “Percent Effect” value was -1.789%. With `Cc1cncc(C(=O)N2CCO[C@H]3[C@H](OCCN(C)C)CC[C@@H]32)c1.O=C(O)C(F)(F)F.O=C(O)C(F)(F)F` the “Percent Effect” value was 111.8%. In the case of `O=C(Cn1c(=O)oc2ccccc21)NCC(O)c1ccc2c(c1)CCO2` (stereo not drawn), the “Percent Effect” value is reported as -5.514%. For `Cc1csc(N2CCN(CC(=O)Nc3cccnc3)CC2C)n1` (stereo not drawn), the “Percent Effect” value was 114.5%. In the case of `CC(C)C(NCc1ccc(Cn2cncn2)cc1)c1ccccc1` (stereo not drawn), the “Percent Effect” value is reported as 124.9%.
